# Laboratory results reported in PubChem BioAssay (NCI).
# The panel holds about 79,000 compounds, 15% with a hit somewhere; the sample as a whole holds those more often. Unmarked numbers belong to inactive results. Calls of active or inactive are those of the source. No stated cut-off is given here; in the data, active means growth inhibition above about 70%; inactive means the rest.
# Experiments:
# [1] = NCI Yeast Anticancer Drug Screen. Data for the rad50 strain (AID 155);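 further: 0% = growth of vehicle-only cultures of the same strain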; details: S. cerevisiae rad50 strain growth inhibition; at 50.0 µM; hits give high values
# Summary of the method: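 Cells are treated with compound, grown, and their growth is then scored against vehicle-only cultures of the same repair-deficient yeast strain.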
# [2] = NCI Yeast Anticancer Drug Screen. Data for the mec2-1 strain (AID 157); details: S. cerevisiae mec2-1 strain, at 50.0 µM, hits give high values
# Summary of the method: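 Mutant yeast (mec2-1) grown with compound; growth inhibition relative to vehicle control reported.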
# [3] = NCI Yeast Anticancer Drug Screen. Data for the sgs1 mgt1 strain (AID 161);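 further: 0% = growth of cultures given vehicle only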; details: S. cerevisiae sgs1 mgt1 strain, at 50.0 µM, hits give high values
# Summary of the method: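 Compounds are added to genetically altered yeast, and growth is compared with cultures given vehicle alone to give percent inhibition.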
# [4] = NCI Yeast Anticancer Drug Screen. Data for the cln2 rad14 strain (AID 165);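 further: 0% = growth equal to vehicle treated cultures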; details: S. cerevisiae cln2 rad14 strain, at 50.0 µM, hits give high values
# Summary of the method: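 Readout is yeast growth inhibition versus vehicle-treated controls, using a strain with cln2 and rad14 alterations exposed to compound.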
# [5] = NCI Yeast Anticancer Drug Screen. Data for the bub3 strain (AID 167); details: S. cerevisiae bub3 mutant strain, at 50.0 µM, hits give high values
# Summary of the method: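 Part of a panel of yeast mutants defective in DNA damage repair or cell cycle regulation. Each strain is grown with compound, and inhibition is calculated relative to solvent-treated cultures.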
# [6] = NCI Yeast Anticancer Drug Screen. Data for the mlh1 rad18 strain (AID 175); details: S. cerevisiae mlh1 rad18 strain growth inhibition; at 50.0 µM; hits give high values
# Summary of the method: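 Genetically defined yeast (DNA repair-deficient) exposed to compounds; growth inhibition determined relative to vehicle.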
Structure (SMILES),growth inhibition [1] [%],growth inhibition [2] [%],growth inhibition [3],growth inhibition [4],growth inhibition [5] [%],growth inhibition [6]
COC(=O)CCNc1c(OC)ccc2ccccc12,22.1,3.85,11.8%,17.9%,28.4,-5%
O=C(O)Cn1c(=O)n(CC(=O)O)c2ccccc21,6.85,-4.95,-4.2%,-10%,3.25,-7.65%
COc1ccc(/C=C/C(=O)C(CN(C)C)CN(C)C)cc1OC,-0.95,-6.7,-25.2%,-4.8%,-6.55,-16.4%
COC(=O)OCC1OC(OC(C)=O)C2OC(=O)OC12 (configuration not stated),8.55,-16.9,-16.7%,5.45%,2.35,-3.15%
O=C(O)c1ccc(O)c2ccccc12,-21.9,-21.2,-15.4%,-24.7%,-13.1,-21.9%
O=c1[nH]nc(-c2ccccc2)n1/N=C/c1ccncc1,21.7,16.4,15.4%,10.2%,17.6,22.7%
O=C1c2ccccc2C(=O)N1CNc1ccccc1Cl,27.8,8.95,23.2%,18.2%,18.2,17.3%
CSc1ccc(NC(=O)Nc2cc(C)ccc2Cl)cc1,-2.05,23,25.9%,-4.05%,41.1,19.6%
c1ccc(CNc2ncnc3n[nH]nc23)cc1,-14,-11.8,1.2%,0.3%,20.1,-8.3%
CC(=O)OCC1OC(n2c(Br)nc3c(N)ncnc32)C(O)C1O (configuration not stated),-3.35,-4.5,-16.4%,-12.2%,-0.7,-29.4%
CSC(=O)Oc1ccc([N+](=O)[O-])cc1,6.25,1.55,-6.7%,-38.3%,12.5,-2.9%
COc1ccc(C(=O)O/N=C2/CCC/C2=C\c2ccccc2)cc1,13.8,13.2,33.6%,26.4%,10.9,8.4%
S=c1nc(-c2ccnc(-c3nc(=S)[nH][nH]3)c2)[nH][nH]1,-18.4,-18.4,-18.8%,43.7%,-9.75,-43.7%
CC(=O)Nc1ccc(O)c(CN2CCN(c3ccccc3)CC2)c1,33.1,16,17.6%,47.2%,12.1,20.3%
COC(=O)Nn1cc(C(C(C)=O)C(C)=O)c(C(C)=O)c1C,-6.9,-0.15,7.9%,-35.6%,-0.05,17.9%
CCOC(=O)C(NC(=O)c1ccccc1)(c1ccc(S(=O)(=O)Nc2onc(C)c2C)cc1)C(F)(F)F (configuration not stated),7.3,-8.9,-18.9%,-12.1%,-10.6,-4.25%
O=C(Cl)c1ccc2c(c1)C(=O)OC2=O,22.5,-8.9,-11.2%,5.4%,9.55,-10.4%
OC1(c2ccccc2)CCN(C/C=C/c2ccccc2Cl)CC1,66.1,53.9,70.1% (active),77.1% (active),57.6,85.8% (active)
CC(=O)CCC(=O)OCc1ccccc1,35.1,7.75,1.3%,10.3%,-3,4.2%
Cc1cccc(NC(=S)N(CCC#N)C2CCCCC2)c1,1.6,-2.85,14.8%,7%,18.6,9.85%
C[C@@]1(CO)O[C@H]1CCC#C[Si](C)(C)C,-20.9,-32.4,-20.2%,6.7%,-14.2,1.05%

Structure (SMILES),growth inhibition [1] [%],growth inhibition [2] [%],growth inhibition [3],growth inhibition [4],growth inhibition [5] [%],growth inhibition [6]
NCC(c1ccccc1)C1CCCCC1 (configuration not stated),13.2,-2.35,5.05%,-7.5%,-3.9,15%
Cc1ccc(S(=O)(=O)N/N=C/c2cc([N+](=O)[O-])cc(I)c2O)cc1,2.35,-3.6,-4.5%,-50.4%,-10.6,4.2%
N#C/C(=C/n1c(=S)sc2ccccc21)c1nc2ccccc2s1,11.8,14.7,49.6%,24.9%,23.4,30.8%
COC(=O)c1ccc(C(=O)c2ccc(OC)cc2OC)cc1,-0.1,-4.05,-0.85%,-58.8%,4.15,-17.4%
c1ccc2c(-c3ccncc3)c3ccccc3cc2c1,20.8,2.6,9.45%,0.45%,6.5,20.3%
COc1ccc(/C=N/N2CN(C(C)C(=O)O)B(N(CCO)CCO)N=C2N)cc1OC (configuration not stated),15.2,5.3,7.55%,20.9%,7.65,20.9%
CCN(CC)CC,-8.4,-6.2,-21.2%,-53.4%,-19,19.4%
C/C(=C\C(C)(C)c1ccccc1)c1ccccc1,-14.9,-31.6,-3.75%,-8.35%,9.2,-25.1%
Nc1nc2c(-c3ccc([N+](=O)[O-])cc3)nnn2c2ccccc12,12.7,5.5,37%,9.7%,22.2,25.3%
O=C(C[n+]1cccc2cccc(O)c21)c1ccc2ccccc2c1,6.6,7.6,18.8%,26.6%,1.15,2.7%
Cc1ccc(C(=O)C(c2nc3n(c2O)/C(=N/C(=O)Nc2ccc(Cl)cc2)N=N3)c2nc3n(c2O)/C(=N/C(=O)Nc2ccc(Cl)cc2)N=N3)cc1,-44.1,-29.2,-27.2%,-39%,-29.1,-25.4%
CC(C)(C)NC(=O)NCc1ccc(Cl)cc1,-0.5,-16.1,-12.1%,-29.6%,1,-9.8%
COC(=O)/C(C#N)=C(/NCCN)Nc1ccccc1,-10.5,-16.4,-39%,10.1%,-3.1,-8.15%
Cc1cc(S(=O)(=O)Cl)ccc1Cl,14.6,1.3,-0.6%,-29.2%,9.05,7.6%
Nc1ncnc2c1nnn2CCCCCC(=O)O,-6.25,27.8,21.8%,-7.95%,11.8,-13.9%
O=C(O)Cc1ccc(OCCCCCOc2ccc(CC(=O)O)cc2)cc1,6.05,0.25,20.6%,-49.9%,-12,4.35%
O=C(COc1ccc(Cl)cc1)N1N=C(c2ccc(Cl)cc2)CC1(O)c1ccccc1 (configuration not stated),-15.8,-29.8,-8.9%,0.85%,-18.2,-10.6%
CCCCCCCC[n+]1cccc(C#N)c1,12.7,23.6,21.4%,16.7%,36,19.1%
CCC(/C=C\C(C)C1CCC2C3CC=C4CC(OC)CCC4(C)C3CCC12C)C(C)C (configuration not stated),25.2,5.1,-3.4%,20.6%,-3.5,9.05%
CCOC(=O)C1=NC(c2ccccc2)N(c2ccccc2)C1c1ccccc1 (configuration not stated),-9,-8.5,17.9%,-0.75%,10.3,8.3%
Cc1cc2ccccc2n1CC(=O)N1CCCC1,-14.8,-28.6,-23.6%,0.8%,15.9,-11.8%
